Source: PubChem BioAssay AID504332 (National Center for Advancing Translational Sciences (NCATS), 2011)
Among all 350,000 compounds or so, about 31,000 (8.9%) were called active. Entries that show only a call come without a potency. Another 15% or so got no clear call; they are omitted. Calls come from the whole dose curve; as a rule, active = well fitted inhibition curve with a large enough effect; inconclusive = small, poorly fitted or top-dose-only effect; inactive = no such curve, though single readings can be large or run the other way. For the sample, actives were picked, then their nearest neighbours and some compounds at random.

biological target: Histone-lysine N-methyltransferase EHMT2 (Homo sapiens) (UniProt Q96KQ7); test: qHTS Assay for Inhibitors of Histone Lysine Methyltransferase G9a; conditions: G9a H3K9 monomethylation, AlphaScreen, 2 h; series mostly up to 59 µM; note: nearly all actives have a fitted effect of over 75% in size
Sequence (Q96KQ7 913-1193 limits assumed): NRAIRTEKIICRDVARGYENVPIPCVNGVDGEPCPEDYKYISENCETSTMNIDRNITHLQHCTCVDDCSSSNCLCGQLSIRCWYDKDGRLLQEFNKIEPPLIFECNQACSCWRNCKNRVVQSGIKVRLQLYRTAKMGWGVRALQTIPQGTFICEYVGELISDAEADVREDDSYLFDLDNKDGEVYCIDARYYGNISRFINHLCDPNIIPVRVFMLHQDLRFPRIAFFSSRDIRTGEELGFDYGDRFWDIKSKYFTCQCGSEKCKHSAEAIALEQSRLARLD
From the text: Methylated lysines, on the N-terminal tails of histone proteins serve as epigenetic markers to recruit factors that can then modify local chromatin structure to lead to functional consequences. G9a and other members of the SUV39 family of the SET domain-containing superfamily of histone lysine methyltransferases (HMT) have been identified to specifically methylate Lys9 of histone H3 (H3K9). G9a catalyzes the mono- and di-methylation of H3K9 in mammalian euchromatic regions, where the resulting H3K9me2 is indicative of transcriptional repression. […] The inhibition of G9a will result in transcriptional activation and work synergistically with DNA methyltransferase and histone deacetylase inhibitors, to kill cancer cells. This qHTS assay for identification of G9a inhibitors is a chemiluminescence based AlphaScreen (PerkinElmer). Methylation of biotinylated-histone peptide is measured through specific antibody-based detection, in conjunction with streptavidin-coated donor and anti-IgG antibody-coated acceptor beads. The method is particularly well suited for detection of inhibitors acting by the desired histone peptide competitive mechanism and is applicable to testing other HMTs. Although AlphaScreen has significant advantages with its utility in a variety of epigenetic target assays, the primary screening data provided in this deposition should be used with caution due to the prevalence of screening artifacts. An AlphaScreen counterscreen is highly recommended to be run against any putative actives to eliminate non specific artifacts. Alternatively, one can use other AlphaScreen assays in PubChem to filter out promiscuous hits. Quinn et al. A chemiluminescence-based method for identification of histone lysine methyltransferase inhibitors. Mol Biosyst 6(5): 782-8. 2010. PMID: 20567762 [2] Baell,Holloway. New substructure filters for removal of pan assay interference compounds (PAINS) from screening libraries and for their exclusion in bioassays. J Med Chem. 53(7):2719-40. 2010. PMID: 20131845 NIH Molecular Libraries Probe Production Network [MLPCN] NIH Chemical Genomics Center [NCGC] Structural Genomics Consortium (SGC) NIH Grant: 5U54 MH084681-02
To each well of a 1,536w plate, 2ul of HMT enzyme (final 20nM) were added, using a nanoliter dispenser. The G9a- and GLP-inhibitor BIX-01294 (CID: 25150857) are used as an intraplate control, with a 16-point titration in duplicate. A Kalypsys pin-tool transferred 23nl of library compound solution in DMSO to each well. Following a 15 min incubation of enzyme with compounds at room temperature, 1ul mixture of b-H3K9 peptide substrate (final 500nM) and SAM cofactor (final 20uM) were added. Reactions were allowed to proceed at room temperature for 2 hours. Methylated b-H3K9 peptide product was detected with 0.5 ug/mL rabbit polyclonal anti-monomethyl histone H3K9 antibody (Abcam Inc., Cambridge, MA) and 20 ug/mL each streptavidin-coated donor and anti-rabbit IgG acceptor AlphaScreen beads. Antibody and beads were added in a 1ul dispense, for a final volume of 4ul, and plates were incubated, protected from the light, for 10 min at room temperature. Microplates were then read on an EnVision multilabel plate reader using the 1,536 plate HTS AlphaScreen aperture (excitation time 80 ms, measurement time 240 ms).
Potency is the fitted concentration of half-maximal effect.

Row | Compound | Potency | activity, negative = inhibition
1 | C#CCNc1ccc(C(=O)OCC)cc1 | inactive | –
2 | COc1ccccc1CCNC(=O)c1c(C)nn(CC(C)C)c1Cl | inactive | –
3 | O=C(c1ccncc1)c1ccc([N+](=O)[O-])cc1 | inactive | –
4 | CSc1ccc(CCNC(=O)c2ccc3c(c2)nc2n3CCOC2)cc1 | inactive | –
5 | COc1ccc(C2/C(=C(/O)c3ccc(OC(C)C)cc3)C(=O)C(=O)N2CCCN2CCOCC2)cc1 (centres undefined) | 44.7 µM (active) | –
6 | O=C(CCn1c(=O)c2ccccc2n(Cc2ccc(Cl)cc2)c1=O)NCc1ccc2c(c1)OCO2 | inactive | –
7 | COc1ccc(CN2CCC(n3nccc3NC(=O)CCCc3ccccc3)CC2)cc1C | inactive | –
8 | CN1CCN(c2ccccc2NC(=O)COc2ccc(C3CCCCC3)cc2)CC1 | 39.8 µM (active) | –
9 | CCN(CC)c1ccc([N+](=O)[O-])cc1C(=O)O | 50.1 µM (active) | –
10 | CCc1ccc(-c2nc(SCC(=O)NC3CCCC3)n[nH]2)cc1 | – | 32.1% [at 102 µM] (inactive)
11 | CC(C)OC(=O)CN1CCN(c2ccc(Cl)cc2)CC1 | inactive | –
12 | Cc1cccc(C)c1Nc1c(-c2ccccc2O)nc2ncccn12 | – | -7.84% [at 12.7 µM] (inactive)
13 | Cc1ccc(-c2cc(C(=O)NC3CCN(Cc4ccccc4)CC3)c3ccccc3n2)cc1 | inactive | –
14 | COc1cccc(/C=N/Nc2ccc(Cl)nn2)c1 | inactive | –
15 | COc1cc(NS(=O)(=O)c2ccc3c(c2)OCC(C(=O)N2CCCC2)O3)cc(OC)c1 (centres undefined) | inactive | –
16 | COC(=O)C1=C(C)N=C2SC(C)C(=O)N2C1/C=C/c1ccccc1 (centres undefined) | inactive | –
17 | O=C1c2ccccc2C(=O)N1CCC(c1ccccc1)c1ccco1 (centres undefined) | inactive | –
18 | CCCCCN(C(=O)CCC(=O)OCCOc1ccc(OC)cc1)c1c(N)n(CCCC)c(=O)[nH]c1=O | inactive | –
19 | CCn1c2ccc(F)cc2c2nnc(SCCN3CCOCC3)nc21 | 44.7 µM (active) | –
20 | CCc1ccc(C(=O)NN=C2CCCCCC2)s1 | – | 1.85% [at 102 µM] (inactive)
21 | CCc1ccc(C(CNc2nc(C(F)(F)F)nc3ccccc23)N(C)C)cc1 (centres undefined) | – | 4.66% [at 102 µM] (inactive)
22 | CCc1noc(C)c1C(=O)NNC(=O)c1ccc(F)cc1 | inactive | –
23 | CCC(CC)c1nnc(NC(=O)C2CCN(C(=O)c3ccco3)CC2)s1 | 3.98 µM (active) | –
24 | CC(C)(C)OC(=O)N1CCC(c2c(C(=O)N3CCc4ccccc4C3)cnn2-c2ccc(F)cc2)CC1 | inactive | –
25 | Cn1c(CC2Sc3ccccc3NC2=O)nnc1SCC(=O)c1ccc(Cl)cc1 (centres undefined) | 14.1 µM (active) | –
26 | O=C(O)CSC(NC(=O)c1cccnc1)(C(F)(F)F)C(F)(F)F | 14.1 µM (active) | –
27 | CC(c1ccccn1)N(C)C(=O)c1ccc2nc(Cc3cccc(Cl)c3)oc2c1 (centres undefined) | inactive | –
28 | CNC(=S)NNC(=O)c1ccc(N(C)C)cc1 | inactive | –
29 | CNC(=O)CSc1nnc(CCc2ccccc2)n1-c1ccccc1 | inactive | –
